Data published in the supplement of paper PMC7184167.

Tested on: replication-induced senescent mouse newborn dermal fibroblasts (NBF)
Experiment: relative cell viability of senescent cells (fraction); higher = less killing of senescent cells
Details: 1 µM; 3 days
Procedure: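 Replication-induced senescent newborn mouse skin fibroblasts (NBFs) in 24-well plates were treated with a Selleck FDA-approved drug library at 1 µM for 3 days.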

Row | SMILES | relative cell viability
1 | CCOc1nc2cccc(C(=O)O)c2n1Cc1ccc(-c2ccccc2-c2nnn[nH]2)cc1 [Candesartan] | 1.02
2 | C[C@]1(c2nc3c(C(N)=O)cccc3[nH]2)CCCN1 [Veliparib (ABT-888)] | 0.885
3 | CCN(CC)C(=S)SSC(=S)N(CC)CC [Disulfiram] | 1.13
4 | CC(C(=O)O)c1ccc(C(=O)c2cccs2)cc1 (stereo not given) [Suprofen] | 0.929
5 | COc1ccc(-n2nc(C(N)=O)c3c2C(=O)N(c2ccc(N4CCCCC4=O)cc2)CC3)cc1 [Apixaban] | 0.89
